Active and inactive are the calls of the source. The calls were made as follows: active = hit-call score of the fitted dose curve at least 0.9, where 1 is the maximum; inconclusive = response in the unintended direction; inactive = score below 0.9.
Assay: CPHEA_Stoker_NIS_Cytotoxicity: Cytotoxicity Assessment for CPHEA's Radioactive Iodide Uptake (RAIU) Assay for Sodium/Iodide Symporter (NIS) Inhibition, Stoker and Laws Labs (AID 2283897);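 as to AC50: active means loss of ATP signal versus DMSO meaning cytotoxicity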
Method: CPHEA_Stoker_NIS is a cell-based, single-readout assay that uses hNIS-HEK293T-EPA, a novel human kidney cell line expressing human NIS, with measurements taken at 2 hours after chemical dosing in a 96-well plate. This radioactive iodide uptake (RAIU) assay is used to identify inhibitors of NIS-mediated iodide uptake. A parallel cytoxicity assay (Cell Titer Glo, Promega) was also run in the same cell line.CPHEA_Stoker_NIS_Cytotoxicity is one of 2 assay components measured from the CPHEA_Stoker_NIS assay. It is designed to make measurements of atp content, a form of viability reporter, as detected with bioluminescence signals by Luciferase-coupled ATP quantitation technology.Data from the assay component CPHEA_Stoker_NIS_Cytotoxicity was analyzed at the endpoint, CPHEA_Stoker_NIS_Cytotoxicity, in the positive analysis fitting direction relative to DMSO as the negative control and baseline of activity. Using a type of viability reporter, measures of ATP content for loss-of-signal activity can be used to understand the viability. To generalize the intended target to other relatable targets, this assay endpoint is annotated to the cell cycle intended target family, where the subfamily is cytotoxicity.
hNIS-HEK293T-EPA cells were seeded with a MultiFlo FX dispenser (BioTek, Winooski, VT) into ScintiPlate-96 microplates (Perkin Elmer, Waltham, MA) at a density of 4.0x10^4 cells per well in 200uL growth media and incubated for 40 hours before experimentation. On day of the assay, carrier-free 125I (Perkin-Elmer, Waltham, MA; specific activity: 17.4Ci/mg) was diluted with Hanks' balanced salt solution (Sigma, St. Louis, MO) supplemented with 10mM HEPES (uptake buffer; pH 7.4) at 5uCi/mL (288pg 125I/mL uptake buffer; 2.30nM). The assay was initiated by washing cells twice with 200uL uptake buffer using a 96-well Tecan HydroSpeed plate washer (Tecan, Mannedorf, Switzerland). Uptake buffer (59.7uL) was then added back to each well. Chemical samples (350nL at 200X) were administered using the HDR tool as previously described to achieve a 1X chemical/0.5% final DMSO concentration with subsequent addition of 10uL of 125I dilution (final [125I]: 329pM; 2.88pg/well) for a final reaction volume of 70uL/well. Cells were incubated at room temperature for 2 hours and then washed twice with 200uL ice cold uptake buffer. All uptake buffer was aspirated from wells, plates were sealed, and read on a MicroBeta2 plate reader (Perkin Elmer, Waltham, MA) using a detection protocol to measure CPM corresponding to intracellular 125I concentration. Each chemical concentration (0.001, 0.01, 0.1, 1.0, 10, and 100uM) was assayed in triplicate with three independent biological replicate plates (3 sequential cell passages). Additionally, a concentration response of NaClO4 (0.001, 0.01, 0.1, 1.0, 10, and 100uM) served as a positive control inhibition curve on each RAIU assay plate. DMSO control wells were assayed on each plate as a measure of maximum iodide uptake for normalization and determination of intra- and inter-assay variation. (Toxicol In Vitro, 2017, 40:66-78).

Structure (SMILES)	outcome	AC50
O=C(OCc1ccccc1)c1ccc(O)cc1	inactive	–
CO[Si](C)(C)OC	inactive	–
Cc1ccc([N+](=O)[O-])cc1N	inactive	–
CCCCC/C=C\C/C=C\CCCCCCCC(=O)O	–	80.1 µM (active)
O=C(OCCc1ccccc1)c1ccccc1	inactive	–
Oc1ccc(-c2ccccc2)c(Cl)c1	inactive	–
CC(C)c1ccc(O)c(C(C)C)c1	inactive	–
C=C1C[C@H]2[C@@H]3C=C(C)C4=CC(=O)CC[C@]4(C)[C@H]3CC[C@]2(C)[C@@]1(OC(C)=O)C(C)=O	inactive	–
COc1ccc(C(=O)c2ccccc2)c(O)c1	inactive	–
C=CCOC(=O)c1ccc(C(=O)OCC=C)c(C(=O)OCC=C)c1	inactive	–
CCCCCCCOC(=O)c1ccc(O)cc1	inactive	–
CN(C)c1ccc2nc3ccc(=[N+](C)C)cc-3sc2c1	–	50 µM (active)
COc1ccc(-c2coc3cc(O)cc(O)c3c2=O)cc1	inactive	–
CCCCCCCCCC[N+](C)(CCCCCCCCCC)CCC[Si](OC)(OC)OC	inactive	–
CCCCCCCCCCCCCCCCCCOS(=O)(=O)O	inactive	–
O=C(O)c1cc(O)c2ccccc2c1O	inactive	–
O=C(Nc1ccccc1)c1cc(Cl)ccc1O	inactive	–
O=C(Oc1ccccc1)c1ccccc1O	inactive	–
c1ccc(Nc2cccc3ccccc23)cc1	inactive	–
C/C=C/C=C/CCCCCCCO	inactive	–

Reference: PubChem BioAssay (EPA / NIEHS)
